Sampled rows, rich in hits. Any-hit rate of the full collection: about 3.4%.
MEKK2mut PB1 HTS: signal of MEK5 binding to mutant human MEKK2 PB1 domain; bead flow cytometry, Alexa488-MEK5 binding to MEKK2 mutant; percent response, % at 10 µM; 0.35% of 290,000 active; in the data active means percent response above about 24%, passing the limit was not always enough
TMEM16A inh: blocks the mouse calcium-activated chloride channel TMEM16A; Q8BHY3; normalized B-score (activity score, 25-100; higher = stronger inhibition) at 10 µM; HEK293 TMEM16A/YFP iodide influx fluorescence, ionomycin; 1.2% of 310,000 active;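 active means ratio plate-corrected score three or more library SD toward inhibition, starting fluorescence score within five deviations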;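 further: score derived from kinetic fluorescence span divided by baseline fluorescence per well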
ANO1 activ: mouse TMEM16A channel activation, primary screen; 0.3% of 340,000 active; HEK293 TMEM16A/YFP-H148Q/I152L, iodide quench fluorescence; stronger effect = lower value; B-score at 10 µM; AID 623877; Q8BHY3;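 active means fluorescence-ratio B-score plate-corrected deviation score at least 3 library SD below zero, with starting fluorescence score within 5 deviations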;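 further: channel opened by trigger with iodide after compound preincubation; score built on the fluorescence ratio of max minus min over baseline; more negative score means more quench and so TMEM16A activation or potentiation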
NTR1 agonist: activates human neurotensin receptor 1; NTR1-U2OS beta-arrestin-GFP spot imaging, agonist mode; 0.17% of 330,000 active; P30989; activation, % at 20 µM;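 active means activation at or above 40% of the spot to cytoplasm intensity ratio, with at least 20 cells analyzed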
Target sequence (P30989 whole entry, looked up): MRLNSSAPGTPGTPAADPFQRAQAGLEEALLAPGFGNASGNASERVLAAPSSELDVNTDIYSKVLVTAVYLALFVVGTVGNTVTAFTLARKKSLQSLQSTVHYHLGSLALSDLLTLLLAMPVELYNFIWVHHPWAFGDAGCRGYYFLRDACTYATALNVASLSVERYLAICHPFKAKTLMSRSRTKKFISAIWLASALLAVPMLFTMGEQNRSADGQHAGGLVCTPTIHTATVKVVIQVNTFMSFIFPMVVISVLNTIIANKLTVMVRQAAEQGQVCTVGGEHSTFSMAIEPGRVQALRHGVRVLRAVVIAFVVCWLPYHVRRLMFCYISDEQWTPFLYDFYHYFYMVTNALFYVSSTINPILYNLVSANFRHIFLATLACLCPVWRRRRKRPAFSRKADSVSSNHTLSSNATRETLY
MEKK3 PB1 HTS: MEKK3-MEK5 PB1 interaction, increase or decrease; binding response (% of control), % at 10 µM; Q99759; 1.4% of 290,000 active; bead-based flow cytometry, Alexa488-MEK5 binding to MEKK3; actives lie on both sides; 0 = blocked by unlabeled MEK5, 100 = vehicle;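 active means binding response more than 3 SD above or below the average of its plate-row segment, actives on both sides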;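 further: Alexa488 bead fluorescence after subtracting the streptavidin-only scavenger bead signal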
MEKK2wt PB1 HTS: raises or lowers MEK5 binding to wildtype human MEKK2 PB1 domain. Q9Y2U5. bead flow cytometry, Alexa488-MEK5 binding to MEKK2 WT; actives lie on both sides. binding response (% of control), % at 10 µM. 1.1% of 290,000 active; in the data active means binding response below about 67% or above about 130%
MEKK2wt confirm: raises or lowers MEK5 binding to wildtype human MEKK2, retest | AID 1892 | binding response (% of control), % at 10 µM | 2.4% of 5,900 active | shares compounds with MEKK3 PB1 HTS | bead flow cytometry, Alexa488-MEK5 binding to MEKK2 WT; actives lie on both sides; in the data active means binding response below about 16% or above about 210%; inactive means in between
MEKK2mut-MEK5: signal of MEK5 binding to mutant human MEKK2, retest. shares compounds with MEKK3 PB1 HTS. bead flow cytometry, Alexa488-MEK5 binding to MEKK2 mutant. percent response, % at 10 µM. 2% of 5,900 active. AID 1893; in the data active means percent response mostly above about 71%, no sharp cut-off; inactive means mostly below about 38%;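 further: higher means compound restores mutant binding toward wildtype level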
MEKK3-MEK5 inh: confirmation of inhibitors of MEK5 binding to human MEKK3. binding response (% of control), % at 10 µM. shares compounds with MEKK3 PB1 HTS. bead flow cytometry, Alexa488-MEK5 binding to MEKK3; stronger effect = lower value. 1.8% of 5,900 active;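 active means binding response below 72% of control, or above a set upper limit, though filed actives all read lower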
Of the large screens only hits and unclear results are named; the others gave an inactive call (follow-up assays come after a bar, where shown); [ ] = remark or other dose.

CCN1CCN(CCCNC(=O)c2cc3c(=O)oc4ccc(C)cc4c3s2)CC1	none
O=C(O)CC1(CC(=O)NCc2ccc(C(F)(F)F)cc2)CCCCC1	MEKK3 PB1 HTS 128 | MEKK2wt confirm inactive | MEKK2mut-MEK5 inactive | MEKK3-MEK5 inh inactive
Cc1nc2sccn2c(=O)c1CCN1CCC(=C(c2ccc(F)cc2)c2ccc(F)cc2)CC1	MEKK2wt PB1 HTS 146 | MEKK2wt confirm inactive | MEKK2mut-MEK5 inactive | MEKK3-MEK5 inh inactive
COC(=O)CCC(=O)OC1(C)C(=O)C=C2C=C(C3CC3)N(CCCOC(C)C)C=C2C1=O (stereo unspecified)	none
Cc1cccc(NC(=O)CN2CCN(CC(=O)Nc3cccc(C)c3)CC2)c1	MEKK3 PB1 HTS 82[inhibitor] | MEKK2wt confirm inactive | MEKK2mut-MEK5 inactive | MEKK3-MEK5 inh inactive
Cc1nn(C(C)(C)C)c(OC(=O)C2CCCC2)c1S(=O)(=O)c1ccccc1	none (no result: MEKK2mut PB1 HTS, TMEM16A inh, NTR1 agonist, MEKK3 PB1 HTS, MEKK2wt PB1 HTS)
Nc1ccc2nc(CCCCCCCCc3nc4ccc(N)cc4[nH]3)[nH]c2c1	MEKK2wt PB1 HTS 140 | MEKK2wt confirm inactive | MEKK2mut-MEK5 inactive | MEKK3-MEK5 inh inactive
Cc1cccc(-n2c(=O)c3c4c(sc3n3c(=S)[nH]nc23)CCC4)c1	MEKK3 PB1 HTS 131 (no result: TMEM16A inh) | MEKK2wt confirm inactive | MEKK2mut-MEK5 inactive | MEKK3-MEK5 inh inactive
CCCN1CCN(CCCNC(=O)c2cc3c(=O)[nH]c4ccc(C)cc4c3s2)CC1	MEKK3 PB1 HTS 67[inhibitor] | MEKK2wt confirm inactive | MEKK2mut-MEK5 inactive | MEKK3-MEK5 inh inactive
Cc1ccc(C(=O)Nc2ncccc2S(=O)(=O)c2ccccc2)cc1	none (no result: NTR1 agonist)
CCN1/C(=C2\OC(=S)N(C)C2=O)Sc2ccccc21	none (no result: MEKK2mut PB1 HTS, MEKK3 PB1 HTS, MEKK2wt PB1 HTS)
O=C(c1ccc(-c2cc3ccccc3oc2=O)cc1)N1CCN(c2ccc(Cl)cc2[N+](=O)[O-])CC1	none
COc1cc(/C=C(\C#N)C(=O)Nc2ccccc2F)ccc1OCCN1CCOCC1	none
O=C(CSc1nnc(-c2cccs2)o1)c1cccs1	none
O=c1c([N+](=O)[O-])c[nH]c2ccccc12	MEKK3 PB1 HTS 135 | MEKK2wt confirm inactive | MEKK2mut-MEK5 inactive | MEKK3-MEK5 inh inactive
Cn1c(NC(=O)C[n+]2cc(-c3ccc(Cl)cc3)n3c2CCC3)cc(=O)n(C)c1=O	none
CCC(=O)N1CCN(c2ccccc2NC(=O)COc2cc(C)ccc2C(C)C)CC1	none
Cc1cccc2sc(N(CCCN(C)C)C(=O)c3sc4ccccc4c3Cl)nc12	MEKK2mut PB1 HTS 53, MEKK2wt PB1 HTS 197 | MEKK2wt confirm inactive | MEKK2mut-MEK5 inactive | MEKK3-MEK5 inh inactive
CC(=O)c1sc(NC(=O)C=C(C)C)nc1C	none
Cc1ccc(C(=O)CSc2ncnc3sc4c(c23)CCCC4)cc1	MEKK3 PB1 HTS 0.0[inhibitor], MEKK2wt PB1 HTS -7.0[inhibitor] | MEKK2wt confirm inactive | MEKK2mut-MEK5 inactive | MEKK3-MEK5 inh inactive
CCOC(=O)C1(Cc2ccc(Cl)cc2)CCN(C(C)Cc2ccc(O)c(OC)c2)CC1 (stereo unspecified)	none
COc1ccc2[nH]c(-c3ccccc3)cc2c1	none
O=C(/C=C/c1cc[n+](CC(=O)c2ccc3cccc4c3c2CC4)cc1)c1ccc2cccc3c2c1CC3	MEKK3 PB1 HTS 70[inhibitor] | MEKK2wt confirm inactive | MEKK2mut-MEK5 inactive | MEKK3-MEK5 inh inactive
COc1ccc(Nc2nc(-c3ccccc3)nc3ccccc23)cc1	none
CCn1c(SCC(=O)Nc2c(C#N)cnn2-c2ccccc2)nnc1-c1cccs1	none
